Screening results from PubChem BioAssay.
CYP2C9 activ = human CYP2C9 activators, primary screen, biochemical, luminescence. recombinant CYP2C9, luciferin-H conversion; active compounds read high; factor 1 = untreated enzyme, 0 = blocked. activation factor at 5 µM. AID 1024, 2008. Cytochrome P450 2C9 (Homo sapiens), P11712. 96,000 tested, 1.4% active;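 active = activation factor of 2 or more for CYP2C9 at a 5 µM dose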
Target sequence (P11712 whole entry, looked up): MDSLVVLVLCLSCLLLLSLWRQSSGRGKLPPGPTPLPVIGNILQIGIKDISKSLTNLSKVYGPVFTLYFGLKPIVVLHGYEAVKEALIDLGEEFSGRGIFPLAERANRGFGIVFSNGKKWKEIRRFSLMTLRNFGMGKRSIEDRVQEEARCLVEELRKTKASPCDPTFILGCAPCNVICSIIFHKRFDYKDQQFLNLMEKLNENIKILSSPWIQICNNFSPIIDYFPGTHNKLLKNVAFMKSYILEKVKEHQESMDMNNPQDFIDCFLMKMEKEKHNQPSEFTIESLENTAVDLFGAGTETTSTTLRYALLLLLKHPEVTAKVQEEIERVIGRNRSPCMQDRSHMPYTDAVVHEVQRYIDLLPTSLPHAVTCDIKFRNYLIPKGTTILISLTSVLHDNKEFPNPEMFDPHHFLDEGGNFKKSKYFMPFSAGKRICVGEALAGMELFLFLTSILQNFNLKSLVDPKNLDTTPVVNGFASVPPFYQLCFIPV
Mac1 fbg inh = inhibitors of CD11b/CD18 adhesion to fibrinogen, primary screen, K562 cells, luminescence | Integrin beta-2 (Homo sapiens) + Integrin alpha-M (Homo sapiens), P05107+P11215 | AID 1497, 2009 | 93,000 tested, 0.54% active | inhibition, % at 10 µM | ATPlite luminescence; Mn2+ added to activate the integrin;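 active = primary inhibition of 50% or more at 10 µM, then 40% or more on retest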
CYP2C19 act = human CYP2C19 activators, primary screen, biochemical, luminescence | activation factor at 5 µM | Cytochrome P450 2C19 (Homo sapiens), P33261 | recombinant CYP2C19, luciferin-H EGE luminescence; active compounds read high; 0 = fully inhibited enzyme, 1 = untreated enzyme | 96,000 tested, under 10 active | AID 1025, 2008;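 active = activation factor of at least 2 at 5 µM in the primary screen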
Mac1 fbg enh = enhancers of CD11b/CD18 adhesion to fibrinogen, primary screen, K562 cells, luminescence; ATPlite luminescence; activation, % at 10 µM; 93,000 tested, 0.07% active; Integrin beta-2 (Homo sapiens) + Integrin alpha-M (Homo sapiens), P05107+P11215;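 active = 10 µM primary screen giving 50% or more activity, confirmed by 40% or more on retest at that dose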
CYP2C9 inhib = blockers of cytochrome P450 2C9 activity – biochemical, luminescence, ADME assay, primary screen; P11712; CYP2C9 Supersomes, luciferin-H conversion; inhibition, % at 5 µM; 96,000 tested, 20% active; AID 777, 2007;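 active = blocking of liver enzyme CYP2C9 beyond about 50% at 5 µM, limit read from the data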
CYP2C19 inhib = blockers of cytochrome P450 2C19 activity – biochemical, luminescence, ADME assay, primary screen. CYP2C19 Supersomes, luciferin-H EGE luminescence, 30 min. inhibition, % at 5 µM. 96,000 tested, 21% active;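 active = CYP2C19 inhibition above a set limit at 5 µM in the primary screen, cut at about 50% in these data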
A number is an active result. The list is not random: actives were taken first. Their share in the collection is about 28%.

How did O=C(COC(=O)CCNS(=O)(=O)c1cccc(C(F)(F)F)c1)NC(=O)NC1CCCCC1 do in these assays?
CYP2C9 activ: inactive; Mac1 fbg inh: inactive; CYP2C19 act: inactive; Mac1 fbg enh: inactive; CYP2C9 inhib: 79; CYP2C19 inhib: 69

How did Oc1c(C(c2cccs2)N2CCN(c3cccc(Cl)c3)CC2)sc2ncnn12 (stereo not given) do in these assays?
CYP2C9 activ: inactive; Mac1 fbg inh: inactive; CYP2C19 act: inactive; Mac1 fbg enh: inactive; CYP2C9 inhib: 53.6; CYP2C19 inhib: inactive

Results for O=C(NCC1CCCCC1)c1ccco1 ?
CYP2C9 activ: inactive; Mac1 fbg inh: inactive; CYP2C19 act: inactive; Mac1 fbg enh: inactive; CYP2C9 inhib: inactive; CYP2C19 inhib: 66

Results for CS(=O)(=O)N(CC(=O)N1CCN(c2ccccc2)CC1)Cc1ccc(Cl)cc1 ?
CYP2C9 activ: inactive; Mac1 fbg inh: inactive; CYP2C19 act: inactive; Mac1 fbg enh: inactive; CYP2C9 inhib: inactive; CYP2C19 inhib: inactive

How did O=C(CCn1c(=S)[nH]c2ccccc2c1=O)N1CCOCC1 do in these assays?
CYP2C9 activ: inactive; Mac1 fbg inh: inactive; CYP2C19 act: inactive; Mac1 fbg enh: inactive; CYP2C9 inhib: inactive; CYP2C19 inhib: inactive

How did CCOC(=O)C(C)(C)C(=O)C(C)(C)C(O)c1ccccn1 (stereo not given) do in these assays?
CYP2C9 activ: inactive; Mac1 fbg inh: inactive; CYP2C19 act: inactive; Mac1 fbg enh: inactive; CYP2C9 inhib: inactive; CYP2C19 inhib: 51.3

What do the screens show for `C/C(Cc1ccccc1)=N\NC(=O)CNC(=O)c1ccc(C(C)(C)C)cc1`?
Mac1 fbg inh: inactive; Mac1 fbg enh: inactive

How did Cc1ccc(S(=O)(=O)N2CCN(Cc3ccccc3C(F)(F)F)CC2)cc1 do in these assays?
CYP2C9 activ: inactive; CYP2C19 act: inactive; CYP2C9 inhib: inactive; CYP2C19 inhib: inactive

How did CC(C)c1cc(C(=O)Nc2cccc(C(F)(F)F)c2)no1 do in these assays?
CYP2C9 activ: inactive; Mac1 fbg inh: inactive; CYP2C19 act: inactive; Mac1 fbg enh: inactive; CYP2C9 inhib: inactive; CYP2C19 inhib: inactive

What do the screens show for `O=S(=O)(Nc1cccc2ccccc12)N1CCCC1`?
CYP2C9 activ: inactive; Mac1 fbg inh: inactive; CYP2C19 act: inactive; Mac1 fbg enh: inactive; CYP2C9 inhib: inactive; CYP2C19 inhib: 68

What do the screens show for `CC(C)(CC(=O)N1CCN(c2ccc(Cl)cc2)CC1)CC1=NS(=O)(=O)c2ccccc2N1`?
CYP2C9 activ: inactive; Mac1 fbg inh: inactive; CYP2C19 act: inactive; Mac1 fbg enh: inactive; CYP2C9 inhib: 78.6; CYP2C19 inhib: 63.7

What do the screens show for `COc1cc([N+](=O)[O-])ccc1NC(=O)CCCOc1cccc(C)c1`?
CYP2C9 activ: inactive; Mac1 fbg inh: inactive; CYP2C19 act: inactive; Mac1 fbg enh: inactive; CYP2C9 inhib: inactive; CYP2C19 inhib: inactive

What do the screens show for `Cc1nc2ccccc2n1CC(=O)N/N=C\c1ccccn1`?
CYP2C9 activ: inactive; Mac1 fbg inh: inactive; CYP2C19 act: inactive; Mac1 fbg enh: inactive; CYP2C9 inhib: inactive; CYP2C19 inhib: inactive

How did COc1cc2c(cc1OC)CN(C(=O)CCCOc1ccc(Cl)cc1Cl)CC2 do in these assays?
CYP2C9 activ: inactive; Mac1 fbg inh: inactive; CYP2C19 act: inactive; Mac1 fbg enh: inactive; CYP2C9 inhib: 57; CYP2C19 inhib: inactive

What do the screens show for `CCOc1cc(-c2noc(-c3ccncc3)n2)cc(Br)c1OC`?
CYP2C9 activ: inactive; Mac1 fbg inh: inactive; CYP2C19 act: inactive; Mac1 fbg enh: inactive; CYP2C9 inhib: inactive; CYP2C19 inhib: 76

Results for Clc1ccc(CSc2nnc(NC3=NCCCCC3)s2)cc1 ?
CYP2C9 activ: inactive; Mac1 fbg inh: inactive; CYP2C19 act: inactive; Mac1 fbg enh: inactive; CYP2C9 inhib: 67.2; CYP2C19 inhib: 90.7

How did O=C(COC(=O)c1ccc([N+](=O)[O-])o1)Nc1cccc(S(=O)(=O)N2CCOCC2)c1 do in these assays?
Mac1 fbg inh: inactive; Mac1 fbg enh: inactive
